EBV LMP1 NFkB = inhibitors of Epstein-Barr LMP1-induced NF-kappaB reporter; LMP1-induced NF-kappaB luciferase reporter cells, luminescence; inhibition, % at 12.5 µM; 350,000 compounds, 0.69% hits; AID 504558; in the data active = inhibition above about 41%; inconclusive = no clear call, values can overlap the other calls;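 also: 0% = neutral control wells and 100% = reference inhibitor control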
HSP90 inh = blocks HSP90-mediated luciferase refolding in reticulocyte lysate. 290,000 compounds, 0.91% hits. inhibition, % at 5.6 µM. Rabbit reticulocyte lysate, luciferase refolding luminescence, 3 h;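 active = inhibition above the screen-wide mean plus 3 SD, computed separately per campaign, cut at about 16% in these data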;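 also: 0% = DMSO wells and 100% = 60 µM geldanamycin wells; inhibitors lower the luminescence because luciferase stays unfolded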
HSF-1 act = increases HSF-1 driven luciferase reporter signal; NIH3T3-HGL HSF-1 luciferase reporter, MG132, 8 h; 100% = twice DMSO control signal; activation, % at 9 µM; 300,000 compounds, 1.7% hits;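 active = mean replicate activation of at least 50% with a set share of replicates each reaching 50%; inconclusive = only one of those two conditions met; inactive = mean below 50% and too few replicates reaching it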;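 also: 0% = median of the neutral control wells and 100% = twice that signal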
HSF1 inhib = HSF1 inhibition; NIH3T3-HGL HSE-luciferase, MG132-induced, luminescence 8 h; stronger effect = lower value; activity change, negative = inhibition, % at 7.5 µM (by protocol); 300,000 compounds, 0.77% hits; AID 2098;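 active = more than half of replicate wells show activity change below -50%, luminescence cut by over half; inconclusive = some wells, but at most half, below -50%; inactive = no replicate well below -50%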;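 also: luciferase reports HSF-1 transcriptional activity via heat shock element; 0% = median of DMSO wells and -100% = zero luminescence signal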
TROY NFkB inh = blocks TROY-dependent signaling in reporter cells; Q293 LMP1-TROYcd NF-kB luciferase reporter, 4 h; inhibition, % at 10 µM; 360,000 compounds, 0.98% hits; AID 1347056;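 active = compounds whose plate-normalised and pattern-corrected inhibition of the luciferase reporter signal at the single screening dose is 50% or more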
TWEAK-Fn14 inh = TWEAK-Fn14 signaling inhibition. TWEAK-stimulated Fn14 reporter cells, luciferase luminescence, 8 h. inhibition, % at 10 µM. 360,000 compounds, 2% hits. AID 1159606; in the data active = inhibition above about 50%
HSP90 confirm = confirmation of HSP90 inhibitors. shares compounds with HSP90 inh. inhibition, % at 5.9 µM. rabbit reticulocyte lysate, luciferase refolding luminescence, 3 h. 2,300 compounds, 64% hits. AID 1846; in the data active = inhibition above about 18%;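 also: 0% = vehicle wells and 100% = reference inhibitor wells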
luciferase ctr = firefly luciferase inhibition, HSP90 counter-screen | shares compounds with HSP90 inh | inhibition, % at 5.9 µM | purified native firefly luciferase, luminescence | AID 1847 | 2,300 compounds, 48% hits;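 active = inhibition above the mean inhibition of all tested sample wells plus 3 SD, cut at about 10% in these data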;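 also: 0% = DMSO with luciferase and 100% = wells lacking luciferase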
Target sequence (P08659 whole entry, looked up): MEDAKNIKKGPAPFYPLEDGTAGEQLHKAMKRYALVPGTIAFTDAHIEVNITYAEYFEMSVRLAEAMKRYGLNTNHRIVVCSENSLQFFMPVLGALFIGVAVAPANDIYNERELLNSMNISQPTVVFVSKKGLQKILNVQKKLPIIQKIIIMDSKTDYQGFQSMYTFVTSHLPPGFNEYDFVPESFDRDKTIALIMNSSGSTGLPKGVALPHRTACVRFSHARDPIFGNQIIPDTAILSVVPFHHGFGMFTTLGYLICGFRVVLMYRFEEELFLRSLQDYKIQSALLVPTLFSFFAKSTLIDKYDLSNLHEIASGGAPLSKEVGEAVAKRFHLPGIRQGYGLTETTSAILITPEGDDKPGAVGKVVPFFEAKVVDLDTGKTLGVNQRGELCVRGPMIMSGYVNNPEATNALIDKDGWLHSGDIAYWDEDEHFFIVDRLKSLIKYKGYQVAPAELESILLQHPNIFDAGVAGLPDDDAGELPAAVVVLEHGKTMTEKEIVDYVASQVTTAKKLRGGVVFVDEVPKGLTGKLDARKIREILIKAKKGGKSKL
Active calls of the source: *; ? = inconclusive; . = not tested or not shown. Hits are enriched below; roughly 4.7% of the tested compounds scored in any of these assays.

SMILES	EBV LMP1 NFkB	HSP90 inh	HSF-1 act	HSF1 inhib	TROY NFkB inh	TWEAK-Fn14 inh	HSP90 confirm	luciferase ctr
O=S1(=O)C[C@@H](N2CCN(c3ccccn3)CC2)[C@H](COCc2ccccc2)N1	-4.9	.	.	.	-2.2	0.8	.	.
COc1cc(/C=C2\CC(C(C)(C)C)C/C(=C\c3cc(OC)c(OC)c(OC)c3)C2=O)cc(OC)c1OC (stereo not given)	?	18.9*	53.3*	40.7	12.1	64.2*	19.8*	-5.3
O=C1CCCc2nc3c(cc21)C(O)Oc1c-3ccc2ccccc12 (stereo not given)	-53.9	30.9*	-5.1	-3.1	5.8	30.2	38.4*	-21.2
O=C(O)c1ccc2nc(-c3ccccc3)sc2c1	10.7	94.6*	-57.1	-57.9*	-11.6	78.6*	95.0*	78.8*
COc1ccc2c(c1)CCc1c(C(=O)NCc3cccnc3)noc1-2	-7.2	-0.1	10.4	4.4	-54.2	-17.8	.	.
COc1ccc(C(=O)NCCn2cc(SCC(N)=O)c3ccccc32)cc1	-7.7	73.6*	-16.9	-8.9	62.8*	50.6*	9.5	-9.2
COc1ccc(-c2nnc(SCC(=O)c3ccc(C)o3)o2)cc1	-10.9	-3.4	17.2	21.9	-6.1	0.7	.	.
COc1ccc(C(=O)NCCn2ccc3ccccc32)cc1	-14.7	60.0*	38.7	29.3	42.9	29.7	22.1*	-12.0
CCOc1ccc(/C=C2\CCc3ccccc3C2=O)cc1	35.3	35.4*	-39.5	-31.6	69.8*	90.3*	44.1*	73.3*
COc1cc(C2NC(=O)NC(C)=C2C(=O)OCC2CCCO2)cc(OC)c1OC (stereo not given)	7.2	4.0	7.8	-1.8	14.9	-20.8	.	.
C[C@H](CO)N1C[C@H](C)[C@@H](CN(C)S(=O)(=O)c2cn(C)cn2)OCc2cn(nn2)CCCC1=O	1.4	.	.	.	-5.0	7.4	.	.
Cc1cc(O)c(N)c(C)c1Cl	-8.1	43.0*	-18.7	6.3	-12.8	1.8	80.6*	-4.1
CN(C)c1ccc(-c2nc3ccccc3c(=O)[nH]2)cc1	33.3	33.9*	20.5	-3.4	-60.3	23.7	68.0*	53.3*
CCOC(=O)c1c(-c2ccccc2)csc1NC(=O)CSc1nc(C)cc(C)n1	-9.2	3.1	20.0	4.3	31.7	35.1	.	.
CCSc1ccc2nnc(-c3ccc(F)cc3)n2n1	5.1	88.3*	-1.6	-1.0	-12.8	-20.2	-3.4	-6.9
Nc1ccc(-c2nc3ccc(N)cc3s2)cc1	11.7	54.0*	7.2	4.1	27.9	74.0*	69.2*	60.6*
CCOc1ccc(NC(=O)c2ccccn2)cc1	65.5*	82.5*	-34.3	-34.9	72.2*	95.2*	87.9*	79.6*
Cc1nn(-c2ccccc2)c(Cl)c1/C=N/Nc1ccc(Cl)c(C(=O)O)c1	18.4	37.9*	-53.2	-43.4	-74.5	-11.1	83.7*	78.3*
O=C(CCNS(=O)(=O)c1cccc2nsnc12)NCc1ccccc1Cl	4.8	-1.2	-4.7	-5.8	9.8	11.5	.	.
Cc1oc(-c2ccc(-c3ccccc3)cc2)nc1CN(CCO)C(C)C	-41.2	85.2*	-37.0	-26.3	-3.9	64.9*	93.5*	21.0*
CC(=O)Nc1ccc2c(c1)nc(C)n2Cc1ccccc1	7.2	-1.1	49.7	19.5	-11.3	-1.0	.	.
Oc1ccc(Nc2ccnc3cc(Cl)ccc23)cc1	11.8	2.8	-4.4	-5.6	-20.4	-33.5	.	.
O=C(CSc1nnc(-c2ccccc2Br)o1)N1CCOCC1	-14.3	-3.1	38.2	-0.4	-24.4	9.3	.	.
CCN1C(=O)CC(N2CCC(c3nc4ccccc4[nH]3)CC2)C1=O (stereo not given)	-1.6	23.0*	1.4	-1.8	5.5	-11.3	23.6*	5.0
CC(=O)NCCNc1nc2cc(-c3cccc(Cl)c3)sc2c(=O)n1C	.	.	.	.	18.8	15.2	.	.
SMILES	EBV LMP1 NFkB	HSP90 inh	HSF-1 act	HSF1 inhib	TROY NFkB inh	TWEAK-Fn14 inh	HSP90 confirm	luciferase ctr
Cc1ccc(C(=O)Nc2cccc(C(=O)O)c2)cc1	.	82.5*	-72.4	-71.7*	.	.	87.9*	83.2*
CC(C)C[C@H](NC(=O)c1[nH]cnc1C(=O)Nc1ccc(CNC(=O)OC(C)(C)C)cc1)C(=O)OCc1ccccc1	-5.8	.	26.0	8.3	28.4	21.6	.	.
COc1cccc(C(=O)CC(=O)C(=O)Nc2cccc([N+](=O)[O-])c2C)c1	4.2	-1.8	-4.8	-3.7	-18.0	0.3	.	.
Cc1cccc(/C(N)=N/OC(=O)Cc2cccc3ccccc23)c1	-0.3	-4.4	29.8	7.0	-42.3	-26.6	.	.
O=C(COc1ccccc1)Nc1sc2c(c1C(=O)NCc1cccnc1)CCCC2	-8.5	5.8	-35.6	-30.1	28.4	-7.4	.	.
Cc1ccc(OCC(=O)Nc2ccc(S(=O)(=O)N3CCOCC3)cc2)c(C)c1	3.5	20.0*	6.7	2.9	5.8	-13.7	6.8	2.0
CC1(C(=O)Nc2ccc3c(c2)OCCO3)CCN1C(=O)C1(c2ccc(Cl)cc2)CCC1 (stereo not given)	.	.	.	.	9.8	1.5	.	.
COc1ccccc1NC(=O)c1ccc(CS(=O)(=O)c2ccc(C)cc2)cc1	0.9	0.8	3.5	4.4	11.4	-3.9	.	.
Cc1cc(C=C2C(=O)c3ccccc3C2=O)c(C)n1-c1ccc(Cl)cc1	-5.7	-1.2	11.7	1.1	-36.4	11.4	.	.
COc1ccc(C(O)c2nc(-c3ccc(OC)c(OC)c3)cs2)cc1 (stereo not given)	.	.	.	.	11.0	-32.7	.	.
Cc1cc(C(=O)CSc2nc3ccccc3o2)c(C)n1CC1CCCO1 (stereo not given)	-4.3	35.0*	-51.0	-42.6	42.5	4.5	42.0*	46.1*
CCNC(=O)C1(C)CCCN(C(=O)CCc2cccs2)C1 (stereo not given)	.	.	.	.	-5.6	-11.2	.	.
COc1ccccc1C(=O)N(Cc1ccccc1)c1ccc(C)cc1	-4.7	57.1*	13.2	13.6	3.0	-3.6	-6.6	-10.7
Cc1ccc(-c2nc3ccc(Cl)cc3n2OC(C)C(=O)O)cc1 (stereo not given)	-33.6	62.0*	21.2	9.1	23.2	-8.7	-5.1	-23.0
COc1ccc(CCNC(=O)Cc2cc(OC)c(OC)cc2Br)cc1OC	-0.7	34.3*	-5.0	1.2	16.1	6.5	-3.0	-3.7

High-throughput results deposited in PubChem by several laboratories.
